From PubChem BioAssay AID1159580 (chemical genetic matrix, 2015)
Among all 5,500 compounds or so, about 2,000 (36%) were called active. Another 18% or so got no clear call; they are omitted. No stated cut-off is given here; in the data, active means normalized growth mostly below about 0.91 (no sharp cut-off); inconclusive means no clear call, values can overlap the other calls; inactive means mostly above about 0.92. Some of the results follow.

Test: chemical genetic growth profiling, strain panel (AID 1159580);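 further: tested at 20 µM; growth read once vehicle control cultures reached saturation at 30 °C; 1 = growth at the plate median or of vehicle wells; lower values mean less growth of the strain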
Conditions: growth OD

Measured: normalized growth

O=C(O)/C=C/C(=O)Nc1ccc(-n2nc(C(F)(F)F)cc2C(F)(F)F)cc1
inactive: S. cerevisiae deletion strains, locus YAL013W, strain DEP1, hits give low values 0.987 | S. cerevisiae deletion strains, locus YBR229C, strain ROT2, hits give low values 1 | S. cerevisiae deletion strains, locus YCL061C, strain MRC1, hits give low values 1.01 | S. cerevisiae deletion strains, locus YDL101C, strain DUN1, hits give low values 0.97 | S. cerevisiae deletion strains, locus YDL134C, strain PPH21, hits give low values 1.02 | S. cerevisiae deletion strains, locus YDR150W, strain NUM1, hits give low values 0.992 | S. cerevisiae deletion strains, locus YEL061C, strain CIN8, hits give low values 1.03 | S. cerevisiae deletion strains, locus YGR078C, strain PAC10, hits give low values 1.01 | S. cerevisiae deletion strains, locus YHR030C, strain SLT2, hits give low values 1.11 | S. cerevisiae deletion strains, locus YHR087W, strain rtc3, hits give low values 0.995 | S. cerevisiae deletion strains, locus YJL187C, strain SWE1, hits give low values 1.01 | S. cerevisiae deletion strains, locus YJR043C, strain POL32, hits give low values 1 | S. cerevisiae deletion strains, locus YJR075W, strain HOC1, hits give low values 1.08 | S. cerevisiae deletion strains, locus YKL190W, strain CNB1, hits give low values 1.02 | S. cerevisiae deletion strains, locus YLR039C, strain RIC1, hits give low values 1.04 | S. cerevisiae deletion strains, locus YLR058C, strain SHM2 (second series), hits give low values 1.02 | S. cerevisiae deletion strains, locus YLR085C, strain ARP6, hits give low values 1.07 | S. cerevisiae deletion strains, locus YLR262C, strain YPT6, hits give low values 1.03 | S. cerevisiae deletion strains, locus YML094W, strain GIM5, hits give low values 1.02 | S. cerevisiae deletion strains, locus YMR219W, strain ESC1, hits give low values 1.01 | S. cerevisiae deletion strains, locus YMR263W, strain SAP30, hits give low values 1.02 | S. cerevisiae deletion strains, locus YMR307W, strain GAS1, hits give low values 1.14 | S. cerevisiae deletion strains, locus YNL128W, strain TEP1, hits give low values 1.02 | S. cerevisiae deletion strains, locus YNL153C, strain GIM3, hits give low values 0.989 | S. cerevisiae deletion strains, locus YNL298W, strain CLA4 (second series), hits give low values 1.05 | S. cerevisiae deletion strains, locus YNL322C, strain KRE1, hits give low values 1 | S. cerevisiae deletion strains, locus YNR030W, strain Alg12, hits give low values 1.02 | S. cerevisiae deletion strains, locus YOL006C, strain TOP1, hits give low values 1.09 | S. cerevisiae deletion strains, locus YPL055C, strain LGE1, hits give low values 1 | S. cerevisiae deletion strains, locus YPL241C, strain CIN2, hits give low values 1.01 | S. cerevisiae deletion strains, locus YPR135W, strain CTF4, hits give low values 1.06 | S. cerevisiae strains, strain wild type, hits give low values 1.02
